Laboratory results taken from PMC4336329 (PLoS ONE, 2015).
Among all 310,000 compounds or so, about 2,200 (0.71%) showed an effect of 50% or more. The effect is printed as a negative number. Many of the other results were omitted from the sample, so strong results are more common in it than they were.

Biological target: human ether-à-go-go-related gene (hERG) potassium channel (human, UniProt Q12809)
Assay: primary screen, population patch clamp on CHO cells stably expressing hERG; higher = less effect of the substance

Chain of human ether-à-go-go-related gene (hERG) potassium channel (Q12809 whole entry, looked up): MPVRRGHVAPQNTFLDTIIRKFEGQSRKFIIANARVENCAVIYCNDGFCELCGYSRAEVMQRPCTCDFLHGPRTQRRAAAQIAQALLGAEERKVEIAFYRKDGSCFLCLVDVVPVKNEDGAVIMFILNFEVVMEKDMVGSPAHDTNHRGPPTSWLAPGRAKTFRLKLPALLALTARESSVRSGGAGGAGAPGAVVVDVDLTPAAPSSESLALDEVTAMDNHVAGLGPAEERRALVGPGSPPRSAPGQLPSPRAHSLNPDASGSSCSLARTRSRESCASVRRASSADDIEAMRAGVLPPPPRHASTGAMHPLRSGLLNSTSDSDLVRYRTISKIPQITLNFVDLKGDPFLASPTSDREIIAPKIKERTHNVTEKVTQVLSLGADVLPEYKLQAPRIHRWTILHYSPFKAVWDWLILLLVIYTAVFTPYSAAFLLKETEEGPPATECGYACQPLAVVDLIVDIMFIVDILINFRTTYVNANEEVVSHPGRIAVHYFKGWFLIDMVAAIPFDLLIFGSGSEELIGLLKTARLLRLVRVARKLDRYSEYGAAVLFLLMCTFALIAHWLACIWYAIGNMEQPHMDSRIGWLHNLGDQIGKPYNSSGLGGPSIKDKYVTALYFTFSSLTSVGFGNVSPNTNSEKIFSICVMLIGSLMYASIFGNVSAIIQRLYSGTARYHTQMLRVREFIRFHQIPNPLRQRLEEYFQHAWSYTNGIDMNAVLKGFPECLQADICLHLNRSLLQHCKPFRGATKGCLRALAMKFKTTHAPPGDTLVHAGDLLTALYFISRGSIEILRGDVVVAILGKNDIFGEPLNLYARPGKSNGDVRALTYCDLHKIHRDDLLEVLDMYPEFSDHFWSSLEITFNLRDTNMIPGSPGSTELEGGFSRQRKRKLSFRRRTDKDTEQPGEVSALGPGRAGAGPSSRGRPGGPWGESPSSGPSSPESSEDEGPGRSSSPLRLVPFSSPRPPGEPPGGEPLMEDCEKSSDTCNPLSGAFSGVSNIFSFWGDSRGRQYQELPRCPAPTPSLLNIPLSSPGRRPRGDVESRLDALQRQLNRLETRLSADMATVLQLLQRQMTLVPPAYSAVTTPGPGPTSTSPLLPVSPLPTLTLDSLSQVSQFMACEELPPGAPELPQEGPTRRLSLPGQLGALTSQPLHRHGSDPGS

Point of comparison: `CCOc1ccc(CN2CCN(Cc3cc4ccccc4o3)CC2CCO)cc1` (centres unmarked), “hERG current change (%, negative = inhibition) at 1uM” value -82%. Against it:
- Cc1ncc(CSc2ccc(Cl)cc2)c(CO)c1O — higher, 12.9%
- COCCCNC(=O)c1ccc2nc(Cc3ccc(OC)cc3)oc2c1 — higher, 10.8%
- Cn1nnnc1Sc1ncnc2scc(-c3cccc(S(C)(=O)=O)c3)c12 — higher, 12.6%
- OCCC1CN(Cc2cnc(-c3ccccc3)s2)CCN1Cc1ccccc1 (centres unmarked) — higher, 1.93%
- CCOc1ccc(CN2CCN(Cc3cnc(N4CCOCC4)s3)CC2CCO)cc1 (centres unmarked) — higher, -19.2%
- CCOc1ccccc1CN1CCN(Cc2ccc(C)o2)CC1CCO (centres unmarked) — higher, -9.63%
- CCOc1ccc(CN2CCN(Cc3cnc(-c4ccccc4)s3)CC2CCO)cc1 (centres unmarked) — lower, -90.1%
- CCOc1ccc(CN2CCN(Cc3ccc(C)o3)CC2CCO)cc1 (centres unmarked) — lower, -87.8%
- CCOc1ccccc1CN1CCN(C2CCSCC2)CC1CCO (centres unmarked) — higher, -7.19%
- OCCC1CN(Cc2cc3ccccc3o2)CCN1Cc1ccc(F)cc1 (centres unmarked) — higher, 15.2%
- CCOc1ccc(CN2CCN(C3CCSCC3)CC2CCO)cc1 (centres unmarked) — higher, -76.2%
- CCOc1ccc(CN2CCN(C3CCC3)CC2CCO)cc1 (centres unmarked) — higher, 3.11%
- Cc1ccc(CN2CCN(Cc3ccc(OCCO)cc3)CC2CCO)o1 (centres unmarked) — higher, 1.83%
- Cc1ccc(CN2CCN(Cc3cc4ccccc4o3)CC2CCO)cc1 (centres unmarked) — higher, -12.5%
- O=C(CSc1nnc(CNC(=O)c2ccccc2)o1)NCc1ccc2c(c1)OCO2 — higher, 4.4%
- CCN1CCN(c2c(Cl)cccc2NC(=O)c2ccc([N+](=O)[O-])cc2)CC1 — higher, -15.9%
- CSc1ccccc1C(=O)C1CCCN(C(=O)CCc2cccnc2)C1 (centres unmarked) — higher, 8.69%
- COc1ccc(NC(=O)CSc2nc3ccccc3c(=O)n2CCCO)cn1 — higher, -26.1%
- COc1ccc(OC)c(C2CC(=O)NC(SC)=C2C#N)c1 (centres unmarked) — higher, 7.92%
- O=C(CSc1ccccc1)Nc1nnc(COc2ccc(Cl)cc2)s1 — higher, 3.34%
- COc1cc(CN2CCN(Cc3ccc4cc(F)ccc4n3)CC2CCO)cc(OC)c1 (centres unmarked) — higher, -21.6%
- CCOc1ccccc1CN1CCN(Cc2ccc3cc(F)ccc3n2)CC1CCO (centres unmarked) — higher, -44.1%
- CCOc1ccc(CN2CCN(Cc3ccc4cc(F)ccc4n3)CC2CCO)cc1 (centres unmarked) — higher, -79.3%
- Cc1cc(C)nc(/N=C(\N)Nc2ccc(OCCC(C)C)cc2)n1 — higher, -55.9%
- CCOc1ccc(N/C(N)=N/c2nc(C)cc(C)n2)cc1 — higher, 4.81%
- Cc1ccc(N/C(N)=N/c2nc(C)cc(C)n2)cc1 — higher, -24.7%
- Cc1cc(=O)[nH]c(/N=C(\N)Nc2ccc(SC(F)F)cc2)n1 — higher, 1.96%
- CC(=O)Nc1ccc(N/C(N)=N/c2nc(C)cc(C)n2)cc1 — higher, 8.5%
- Cc1cc(C)nc(/N=C(\N)Nc2ccc(C(C)C)cc2)n1 — higher, -3.29%
- Cc1cc(C)nc(/N=C(\N)Nc2ccc(SC(F)F)cc2)n1 — higher, -52.9%
- Cc1cc(C)nc(/N=C(\N)Nc2ccc(-c3ccccc3)cc2)n1 — higher, -59.8%
- Cc1cc(C)nc(/N=C(\N)Nc2ccc(OCc3ccccc3)cc2)n1 — higher, -28.8%
- COc1cccc(N2CCN(S(=O)(=O)c3c(C)[nH]c(C)c3C(=O)N3CCCCC3)CC2)c1 — higher, 15.2%
- CC(C)(C)OC(=O)N1CCC(Cc2cc(-c3cccc(Br)c3)no2)(C(=O)O)CC1 — higher, -14%
- Cc1ccc(-n2nc3c(c2NC(=O)C2CC2)CS(=O)(=O)C3)cc1 — higher, -0.97%
- O=C(COC(=O)C1CCCCC1)Nc1ccccc1OC(F)F — higher, 12.3%
- Cc1cccn2c(CN3CCCC(c4ccccc4)C3)c(C(=O)N3CCOCC3)nc12 (centres unmarked) — higher, -53.3%
- Cc1cccn2c(CN[C@@H]3CCCC[C@H]3c3ccccc3)c(C(=O)N3CCOCC3)nc12 — higher, 4.31%
- Cc1cccn2c(CN3CCSCC3)c(C(=O)N3CCOCC3)nc12 — higher, -1.36%
- COc1cc2c(cc1OC)C1(Nc3c-2c(Cc2ccccc2)nn3-c2ccccc2)C(=O)Nc2ccccc21 (centres unmarked) — higher, 12.4%
- N=c1c2c(-c3ccccc3)c(-c3ccccc3)n(Cc3ccco3)c2ncn1CCO — higher, -52.2%
- CCCCn1cnc2c(c(-c3ccccc3)c(-c3ccccc3)n2Cc2ccco2)c1=N — higher, -45.6%
- N=c1c2c(-c3ccccc3)c(-c3ccccc3)n(Cc3ccco3)c2ncn1Cc1ccccc1 — higher, -4.13%
- N=c1c2c(-c3ccccc3)c(-c3ccccc3)n(Cc3ccco3)c2ncn1CCCn1ccnc1 — higher, -63.6%
- N=c1c2c(-c3ccccc3)c(-c3ccccc3)n(Cc3ccccc3)c2ncn1CCO — higher, 0.416%
- N=c1c2c(-c3ccccc3)c(-c3ccccc3)n(Cc3ccco3)c2ncn1Cc1ccco1 — higher, -26.8%
- N=c1c2c(-c3ccccc3)c(-c3ccccc3)n(Cc3ccco3)c2ncn1CCCO — higher, -34.5%
- N=c1c2c(-c3ccccc3)c(-c3ccccc3)n(Cc3ccco3)c2ncn1CCCN1CCOCC1 — lower, -91.3%
- N=c1c2c(-c3ccccc3)c(-c3ccccc3)n(Cc3ccccc3)c2ncn1CCCn1ccnc1 — higher, -32%
- CC(C)Cn1cnc2c(c(-c3ccccc3)c(-c3ccccc3)n2Cc2ccco2)c1=N — higher, -26.2%
- N=c1c2c(-c3ccccc3)c(-c3ccccc3)n(Cc3ccco3)c2ncn1CCN1CCOCC1 — higher, -72.3%
- c1ccc(-c2c(-c3ccccc3)n(Cc3ccco3)c3ncnc(NCCCn4ccnc4)c23)cc1 — higher, -9.73%
- Cc1cc(C)n(Cc2ccc(NC(=O)c3ccc(COc4ccccc4Br)cc3)cc2)n1 — higher, -8.42%
- O=C(O)C1=C(OCc2ccc(F)c(F)c2)C(=O)NCC1 — higher, 13.4%
- Cc1ccc(C(C(=O)NC2CCCC2)N(Cc2ccccc2)C(=O)c2csnn2)o1 (centres unmarked) — higher, 12.4%
- COc1cc(C(=O)O)ccc1OCc1ccncc1 — higher, 14.1%
- CCOC(=O)C(=O)NC(C)CCc1ccccc1 (centres unmarked) — higher, 9.43%
- Cc1ccc(C(C)C)c(OCC(=O)N2CCN(c3ncccn3)CC2)c1 — higher, 10%
- Cc1cccn2c(=O)c3cc(C(=O)NC4CCCCC4)c(=N)n(Cc4ccccc4)c3nc12 — higher, -40.2%
- Cc1cccn2c(=O)c3cc(S(=O)(=O)c4ccccc4)c(=N)n(CC4CCCO4)c3nc12 (centres unmarked) — higher, 7.88%
- Cc1cccn2c(=O)nc(SCC(=O)NCc3ccc4c(c3)OCO4)nc12 — higher, -1.11%
- CCCn1c(=N)c(C(=O)NCc2ccc3c(c2)OCO3)cc2c(=O)n3cccc(C)c3nc21 — higher, -67.3%
- Cc1cccn2c(=O)c3cc(C(=O)NCC4CCCO4)c(=N)n(CC4CCCO4)c3nc12 (centres unmarked) — lower, -84.8%
- CCCn1c(=N)c(C(=O)NCC2CCCO2)cc2c(=O)n3cccc(C)c3nc21 (centres unmarked) — higher, -78.3%
- Cc1cccn2c(=O)c3cc(C(=O)NC4CCCC4)c(=N)n(CC4CCCO4)c3nc12 (centres unmarked) — higher, -80.2%
- O=C(O)C1=C[C@H](C2CC2)C[C@H](OCCCCO)O1 — higher, 12.3%
- O=C(CSc1n[nH]c(=O)n1Cc1ccco1)Nc1ccccc1Cl — higher, 6.62%
- CCOc1cccc(C2/C(=C(/O)c3ccc4c(c3)CC(C)O4)C(=O)C(=O)N2Cc2cccnc2)c1 (centres unmarked) — higher, 18.4%
- CCOC(=O)NCc1ccccc1 — higher, -5.01%
- CCCCCCS(=O)[C@H]1CS(=O)(=O)C[C@@H]1S(=O)CCCCCC (some centres unmarked) — higher, -25.8%
- CNC(=O)Cn1ncc2c3ccccc3n(C)c2c1=O — higher, 13.1%
- O=C(O)CC(NC(=O)C12CC3CC(CC(C3)C1)C2)c1cc([N+](=O)[O-])ccc1Cl (centres unmarked) — higher, 2.33%
- Cc1nc(SCC(=O)NC2CCCC2)[nH]c(=O)c1C — higher, 6.4%
- O=C1OC(c2ccc(Cl)cc2)/C(=C(/O)c2ccccc2)C1=O (centres unmarked) — higher, 2.03%
- CCOC(=O)c1ccc(NC(=O)c2nc[nH]c2C(=O)NCCCNC(=O)c2[nH]cnc2C(=O)Nc2ccc(C(=O)OCC)cc2)cc1 — higher, 13.8%
- Cc1ccc2nc3c(cc(C(=O)NCC4CCCO4)c(=N)n3CCCOC(C)C)c(=O)n2c1 (centres unmarked) — higher, -72.5%
- COCCCn1c(=N)c(C(=O)NCC2CCCO2)cc2c(=O)n3ccccc3nc21 (centres unmarked) — higher, -44.3%
- COCCCn1c(=N)c(C(=O)NCC2CCCO2)cc2c(=O)n3cccc(C)c3nc21 (centres unmarked) — higher, -74.8%
- CCN(C(=O)c1cc2c(=O)n3cccc(C)c3nc2n1CCCOC)C1CCCCC1 — higher, 4.12%
- CC(C)OCCCn1c(SC(C)C(=O)NCC2CCCO2)nc2cc(Cl)ccc2c1=O (centres unmarked) — higher, 7.81%
- Cc1cccn2c(=O)c3cc(C(=O)NCC4CCCO4)c(=N)n(CCN4CCOCC4)c3nc12 (centres unmarked) — higher, -50.1%
- COc1ccc(C2c3c(oc4ccc(Cl)cc4c3=O)C(=O)N2CCN2CCOCC2)cc1 (centres unmarked) — higher, -24%
